Test results reported in PubChem BioAssay (NCI).
This is part of a sample that, as a whole, favours compounds with a hit. Of some 83,000 tested, about 20% had one in any assay.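 Treatment: one concentration, 48 hours, 96-well format. Scoring: percent growth, with anything below 10 considered active.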 Unmarked numbers belong to inactive results. The source made the active and inactive calls.

Legend:
Assay in all cases: NCI-60 one-dose screen, 48 h (100 = growth as untreated, 0 = no growth, -100 = all killed)
SR leukemia = details: 10 µM unless noted
RPMI-8226 leukemia = details: 10 µM unless noted
OVCAR-8 ovarian = details: 10 µM unless noted
OVCAR-5 ovarian = details: 10 µM unless noted
OVCAR-4 ovarian = details: 10 µM unless noted
SK-OV-3 ovarian = details: 10 µM unless noted
IGROV1 ovarian = details: 10 µM unless noted
OVCAR-3 ovarian = details: 10 µM unless noted
HS 578T breast = details: 10 µM
NCI/ADR-RES ovarian = details: 10 µM unless noted
BT-549 breast = details: 10 µM unless noted
MDA-MB-435 melanoma = details: 10 µM unless noted
SW-620 colon = details: 10 µM unless noted
MCF7 breast = details: 10 µM unless noted
HCT-116 colon = details: 10 µM unless noted
HCC-2998 colon = details: 10 µM unless noted
KM12 colon = details: 10 µM unless noted
T-47D breast = details: 10 µM unless noted

Structure (SMILES) | growth (SR leukemia) | growth (RPMI-8226 leukemia) | growth (OVCAR-8 ovarian) | growth (OVCAR-5 ovarian) | growth (OVCAR-4 ovarian) | growth (SK-OV-3 ovarian) | growth (IGROV1 ovarian) [%] | growth (OVCAR-3 ovarian) | growth (HS 578T breast) | growth (NCI/ADR-RES ovarian) | growth (BT-549 breast) [%] | growth (MDA-MB-435 melanoma) | growth (SW-620 colon) | growth (MCF7 breast) | growth (HCT-116 colon) | growth (HCC-2998 colon) | growth (KM12 colon) | growth (T-47D breast) [%]
COc1c(B(O)O)cccc1-c1nc2c(F)cc3n[nH]c(C)c3c2c2c1CCCC2 | 42% | 6.03% (active) | 17.3% | 8.74% (active) | 43.7% | -1.49% (active) | 16.3 | 9.19% (active) | 9.55% (active) | 36.4% | 21.2 | 21.2% | 15.3% | 15% | 10.5% | 51.7% | 20.5% | 
O=S(=O)(NCC[C@@H]1C[C@H]1c1ccc2ccccc2c1)c1ccc(C(F)(F)F)cc1 | 92.7% | 76% | 97.4% | 99.3% | 79.6% | 103% | 92 | 101% | 89.6% | 94.3% | 92.5 | 99.1% | 98.6% | 91.1% | 88% | 101% | 95.2% | 
Cc1nc2ccc(Nc3nc(N4CCOCC4)nc(N4CCN(C)CC4)n3)cc2n1Cc1ccccc1 | 24.9% | 65.4% | 93.6% | 101% | 112% | 96.2% | 98.2 | 94.7% | 69.3% |  | 66.1 | 91% | 96.9% | 82.6% | 71.3% | 96.3% | 93.2% | 91.9
Clc1ccc(-c2nc(Br)cn3ccnc23)cc1 | 92.2% | 93.4% | 86.8% | 90.4% | 112% | 88.5% | 74.3 | 82.8% | 91.3% |  | 84.1 | 111% | 91.5% | 64.1% | 77.8% | 104% | 86.6% | 54.4
COc1ccc(C2CC(c3cccc(Nc4ccnc5cc(Cl)ccc45)c3)=NN2c2ccccc2)cc1 (stereo not given) | 29.7% | 67.9% | 76.4% | 85.6% | 118% | 80.8% | 74.8 | 92.1% | 78.3% |  | 63 | -9.41% (active) | 36.8% | 47.6% | 65.5% | 54.1% | 27.1% | 50.8
Nc1nc(N)c2c(n1)NC(c1sc(Cl)nc1Cl)CC(c1ccc3c(c1)OCO3)=N2 (stereo not given) | 17.1% | 27.1% | 40.5% | 66.3% | 86% | 17.4% | 34.2 | 10.4% | 10.8% |  | 27.2 | -9.34% (active) | 13.2% | 26.2% | 20.1% | 61.2% | 34.2% | 39.1
CN1CCN(Cc2ccc(NC(=O)c3cncc(C#Cc4ncc5ccccn45)c3)cc2C(F)(F)F)CC1 | 15.6% | 21.1% | 24.7% | 32.8% | 7.89% (active) | 19.6% | 17.9 | 36.9% | 7.01% (active) | 27.7% | 39.3 | 28.1% | 1.35% (active) | -6.36% (active) |  | 48.6% | 4.65% (active) | 
C#CC[C@@H]1C[C@]2(C)[C@H]3CC=C4[C@H]5[C@@H](C)[C@H](C)CC[C@]5(C(=O)NCCCCCCCCN)CC[C@@]4(C)[C@]3(C)CC[C@H]2C(C)(C)[C@H]1OC(C)=O | 3.43% (active) | -45.8% (active) | -33.6% (active) | 108% | -0.477% (active) | 116% | 50.9 | -91.5% (active) | 101% | 65.9% | 93.7 | -62.4% (active) | -61.9% (active) |  | -99.4% (active) | 58.4% | 0.426% (active) | 
CC(=O)c1cc(C(=O)c2ccc3c(c2)Sc2ccccc2N3)c2c(C)cccn12 | 12.8% | 15.7% | 18.8% | 45.4% | 47% | 25.1% | 34.1 | -27.5% (active) | 56.2% | 9.46% (active) | 18.2 | -26.9% (active) | 28.8% | 24.5% |  | 22.8% | 11.8% | 
Fc1cnccc1-c1nc2ccc3[nH]ncc3c2c2c1CCCC2 | 34.1% | 37.6% | 30.2% | 45.2% | 48.9% | -21.2% (active) | 12.1 | 30.4% | 10.8% | 32.3% |  | 10.4% | 14.6% | 34.7% | 7.21% (active) | 37.5% | 18.4% | 
Nc1ccc(N(O)/C=C2\C=CC=CC2=O)cc1N | 95.3% | 52.8% | 95.4% | 71.1% | 99.6% | 107% | 80.2 | 89.1% | 94.2% | 82% | 103 | 97.7% | 105% |  | 85.1% | 93.4% | 83.3% | 
COc1ccc(NC(=O)C2c3ccccc3C(=O)N(CC(C)C)C2c2cccs2)cc1 (stereo not given) | 96.5% | 86.3% | 89.1% | 97% | 93.6% | 96.5% | 117 | 102% | 92.2% |  | 98.9 | 103% | 92% | 82.3% | 93.3% | 93.3% | 97.5% | 102
CCc1ccc(Nc2cc(C)c3ccc(O)cc3n2)cc1 | 43.9% | 29.9% | 80% | 83.7% | 75.7% | 90.1% | 53.8 | 81% | 87.6% |  | 88.3 | 28.5% | 78.5% | 63.9% | 56.8% | -59.8% (active) | 53.9% | 55.3
Cc1nc2ccc(Nc3nc(NCCN4CCOCC4)nc(Nc4ccc(F)cc4)n3)cc2n1Cc1ccccc1 | 0.147% (active) | 3.11% (active) | 50.2% | 84.1% | 98.1% | 79% | 69 | 73.7% | 40.6% |  | 49.9 | 52.2% | 42.4% | 33.6% | 27.9% | 44.5% | 43.4% | 53
COc1ccc(C(=O)/C=C/c2cn(-c3ccccc3)nc2-c2cccc(Nc3ccnc4cc(Cl)ccc34)c2)cc1 | 8.4% (active) | 66.7% | 91.1% | 111% | 115% | 118% | 105 | 110% | 88.8% |  | 100 | 66% | 97.8% | 85.8% | 91.9% | 109% | 94.9% | 97.1
C#CC[C@@H]1C[C@]2(C)[C@H]3CC[C@@H]4[C@H]5C(C(=C)C)CC[C@]5(C(=O)NCCN(CCN)CCN)CC[C@@]4(C)[C@]3(C)CC[C@H]2C(C)(C)[C@H]1OC(C)=O (stereo not given in full) | -0.547% (active) | 58.3% | 72.1% | 63.3% | 21.7% | 105% | 98 | 48.7% | 115% | 95.4% | 110 | 84.8% | 15.2% | -59.9% (active) |  | 81.1% | 60% | 
O=C(Cc1ccc(Nc2ccnc(C(F)(F)F)c2)cc1)N/N=C/c1ccccc1O | 98.2% | 29.6% | 25.6% | 28.1% | 18.4% | 17.1% | 18.8 | 40.8% | 102% | 23.8% | 50.2 | 34.7% | 38.3% | 12.9% | 16.1% | 40.5% | 30.7% | 
[O-]/[N+](=C\c1ccccc1)CC1(O)CCCCC1 | 99.5% | 97.2% | 99.5% | 95.8% | 95.9% | 113% | 125 | 111% | 98.2% |  | 111 | 100% | 94.2% | 92.7% | 117% | 115% | 100% | 106
